First the molecules themselves.
B1: VH:VL chains; a variant is named by its letters at X, in order (parent)
chain 1: QVQLVQSGAEVKKPGASVKVSCKASGYTFTDYXMHWVRQAPGQGLEWMGXVNPNXXXTTYNQKFEGRVTMTTDTSTSTAYMELRSLRSDDTAVYYCARXNXLDXWGQGTTVTVSS
chain 2: DIQMTQSPSSLSASVGDRVTITCSVSSSVSSIYLHWYQQKPGKAPKLLIYSTSNLASGVPSRFSGSGSGTDFTLTISSLQPEDFATYYCQVYSGYPLTFGGGTKVEIK

The other results are listed elsewhere or left out. No count for the full screen is at hand.

The variants in the experiment derive from B1. Kind of experiment: yeast display scFab, FACS + sequencing. The following applies: with MET. The procedure, abridged: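 Two magnetic rounds on Protein A beads coated with HGFR-Fc, followed by FACS, were used to enrich a yeast surface scFab library mutated in the heavy-chain CDRs. FACS gated the top 50% antigen-positive cells after 3 h labelling at room temperature with 1 nM HGFR-Fc and anti-Myc in PBSB plus 1% milk. Binding to the antigen was scored positive when a sequence occurred in both antigen-positive samples from deep sequencing and negative when it occurred only in the input.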
Turning to DTKAASWA, the antigen binding call is listed as “no binding”. With FKAGGAVA the entry was “binds”; with FKGEGDVA, “no binding”; with YKGKGSVA, “binds”. On to AATGSAWA, for which the antigen binding call is given as “no binding”.

With DRAGGAGD, the antigen binding call is given as “binds”. In the case of DRGGSAGD it was “binds”; in that of DRGRDAGD, “no binding”; in that of FRGGSAVD, “binds”.

As for DAARGAGD, the antigen binding call was “no binding”. With DRTTNAGD the entry was “no binding”. With DRGEGAGD chain 1 G42D the entry was “binds”; with DAGGGAGD, “no binding”. As to DAGEAAGD, the antigen binding call is reported as “no binding”. In the case of DKGGAAGD, the antigen binding call is listed as “no binding”. With VRGGSDVD the entry was “no binding”; with FAGRDVGV, “no binding”. For the variant SGKGGSAY, the antigen binding call is “no binding”. In the case of FRGGSAGD it was “binds”; in that of FRKGSAVD, “binds”. In the case of FTGGAAGD it was “no binding”. With FRGADFGD the entry was “no binding”; with DAGGADAY, “no binding”; with FTGGASGV chain 1 V111I, “no binding”. Take YKAKGASV: the antigen binding call is given as “binds”.

As to YKGRGASV, the antigen binding call is reported as “binds”.

As to YGGGGDVV, the antigen binding call is “no binding”.

Turning to YKAGDVSV, the antigen binding call was “no binding”.

With YGGGGASV, the antigen binding call was “binds”.

As to VEGTSASV, the antigen binding call is listed as “no binding”.

Turning to YEGGGFSV, the antigen binding call is reported as “no binding”. In the case of VKGRAFSV it was “no binding”; in that of VKGRGASV, “binds”; in that of SEEGTDWY, “no binding”.

With DAGGAAAD, the antigen binding call is “no binding”. With YEGTGAGA the entry was “no binding”; with YKRRSASA, “binds”. With YKGRSASV the entry was “binds”; with YAGRGDSA, “no binding”; with FKRRSVGA, “no binding”. In the case of YKGRGASD it was “binds”; in that of YAGRGASA, “no binding”. As to VKGRSDWV, the antigen binding call is given as “no binding”. With VKGRSFLV, the antigen binding call is “no binding”. With YKGRGASA the entry was “binds”; with VERGTYGV, “no binding”. In the case of AKTKSDWV it was “no binding”; in that of VTTRDDSD, “no binding”. In the case of VAGTGDWY it was “no binding”. Regarding DTEGDAGD, the antigen binding call was “no binding”. With VTGESDWY the entry was “no binding”; with VTGEGALV, “no binding”; with FRGEGFSV, “no binding”.

Regarding FRGGGFVV, the antigen binding call is reported as “no binding”. For the variant FRGKGSGV, the antigen binding call was “binds”. With FRKGGSGV the entry was “binds”; with FRGKGFGV, “no binding”; with FRGGGSGV, “binds”.

As to FRGEGALV, the antigen binding call is reported as “binds”. With FRGGSSGV the entry was “binds”; with FRGGGVGV, “binds”; with FKGGNVGV, “no binding”.

With FAGEGAGV, the antigen binding call was “no binding”. With FRGEGSGV the entry was “binds”; with VRGGGVGV, “no binding”. In the case of ARGEGSGV it was “no binding”. In the case of STEGGSVY it was “no binding”. In the case of SKTKSDWA, the antigen binding call was “no binding”.

Regarding SGEGGAVA, the antigen binding call is given as “no binding”. With DEAGGDGY the entry was “no binding”; with YRKESAVY, “binds”. As for YRRGDSLY, the antigen binding call was “binds”. In the case of YRRGSSLY it was “binds”; in that of YRRGSALY, “binds”. In the case of FARKSDSS, the antigen binding call is recorded as “no binding”. In the case of DKKKDVVF it was “no binding”. For the variant FKTAGSAV chain 1 R67H, the antigen binding call is on record as “no binding”. With YRRGSAVY the entry was “binds”. With YRRGSYVY, the antigen binding call was “no binding”. With ATGGAALD the entry was “no binding”; with YRKGGSAA, “binds”; with YRKGSSAA, “binds”. With VAEEDAGY the entry was “no binding”; with DARGAYLV, “no binding”. In the case of YRGKAAGV it was “binds”; in that of YTGTSAGV, “no binding”. Take YRAGDFGV: the antigen binding call is listed as “no binding”. Consider YRGKAFGV, for which the antigen binding call was “binds”. On to VKAASAVY, for which the antigen binding call is listed as “no binding”. Regarding YKARGAVY, the antigen binding call was “binds”.

Regarding VTGTGAAD, the antigen binding call is “no binding”. In the case of YRARGAAY it was “binds”.

Turning to FRARGAAY, the antigen binding call was “binds”. As for YKGRSAVY, the antigen binding call is listed as “no binding”.

With VAEGDAAD, the antigen binding call was “no binding”. In the case of VRARGAAD it was “binds”; in that of DRRANFLY, “no binding”; in that of DREEGDGS, “no binding”. For YKARGAAY, the antigen binding call was “binds”. With VEGTSAAY the entry was “no binding”; with VRARGAAY, “binds”; with DKATGDAY, “no binding”.

For FRRTDFVA chain 1 C22Y, the antigen binding call is “no binding”.

In the case of ARGRGSAA, the antigen binding call is listed as “binds”. Take ARKTGAGA: the antigen binding call was “no binding”. Take ARRRGAAA: the antigen binding call was “binds”. With AEEEGSAA the entry was “no binding”; with ARGRSDVA, “no binding”; with AETKGAAA, “no binding”. In the case of ARGRGSVA it was “binds”; in that of ARRRGSAA, “binds”; in that of VETTDSWV, “no binding”. In the case of VAERSFGV it was “no binding”.

In the case of VEEAAAGV, the antigen binding call is “no binding”. With FTRESFAA the entry was “no binding”; with ARAGSAWA, “no binding”; with ARAGDAVA, “no binding”. In the case of ARAGGAAA it was “binds”. For SKGKGAGD, the antigen binding call is on record as “binds”. With YKGKGFGF the entry was “no binding”; with DAGKGAGD, “no binding”; with SKGRSDVF, “no binding”. With YKGKGAGF the entry was “binds”; with YKGKGSGF, “binds”; with SKGRGAGS, “binds”.

For the variant SKGKGAGF, the antigen binding call was “binds”. Turning to DGEGGDWD, the antigen binding call was “no binding”. With VGRTSFGF the entry was “no binding”. With YKGKGSLF the entry was “binds”; with YKAGGFWF, “no binding”.

For YKAGGSLF, the antigen binding call is “binds”. In the case of VKGRADWF it was “no binding”; in that of VTGEDDVV, “no binding”. In the case of VKGRADAV it was “no binding”; in that of SRGRGSLS, “binds”; in that of SGTADSSS, “no binding”. In the case of SRGRGSSS it was “binds”. For SAGRGDGS, the antigen binding call is listed as “no binding”.

AATTDSSS: the antigen binding call is “no binding”. In the case of SRGRGVLV it was “no binding”; in that of ARGRGSSS, “binds”; in that of SEGRGDGA, “no binding”.

For AKTKSDGV, the antigen binding call was “no binding”. In the case of ATGGDSGD it was “no binding”; in that of AKGRGDGA, “no binding”. In the case of VEGRGDGA it was “no binding”. In the case of VKGRGVGA it was “binds”; in that of YKGRGVGA, “binds”; in that of YAGRGDGA, “no binding”. VRARGDGY: the antigen binding call was “binds”. With VTGGDDGY the entry was “no binding”.

For the variant VRGGSDGY, the antigen binding call is on record as “binds”. As to VRGGDDGV, the antigen binding call is on record as “no binding”. With ARERGDGY the entry was “no binding”; with VAGTGDGY, “no binding”. With VTGGGDGS the entry was “no binding”. In the case of VRGGGDGY it was “binds”. For the variant VEARGDGA, the antigen binding call was “no binding”.

For DAERTDGV, the antigen binding call is “no binding”. In the case of AEAGADVV it was “no binding”; in that of YAREGSGA, “no binding”; in that of VAEKGALA, “no binding”. With YTREGAVA the entry was “no binding”; with VRRRGALA, “binds”; with YRRRGALA, “binds”. In the case of VTEGGALA, the antigen binding call is reported as “no binding”.

As to YRREGSLA, the antigen binding call is “binds”. With YRRRGSLA the entry was “binds”; with VKGRADSV, “no binding”; with YRRGGALA, “binds”. With YREETSGA the entry was “no binding”. In the case of YRRRSSLA it was “binds”; in that of FRAGGSGA, “binds”. As for FKAGGSGA, the antigen binding call is listed as “no binding”.

As for FRARGAGA, the antigen binding call was “binds”. In the case of FAARDSGA it was “no binding”; in that of FRAGGAGA, “binds”. With FRARGSGA the entry was “binds”; with ARARGSGA, “no binding”. With FEAGDSGA the entry was “no binding”; with DKGEGDLA, “no binding”. For the variant VEEEGSGA, the antigen binding call is “no binding”. In the case of YRREGSVV it was “binds”; in that of YRREGSAV, “binds”; in that of YRRGGSAV, “binds”. In the case of YKREGSAV it was “no binding”; in that of YRRGSSAV, “binds”; in that of DRRGSDAV, “no binding”. As to VATRAVGA, the antigen binding call was “no binding”.

As for VKGRSDAS, the antigen binding call is “no binding”.

In the case of DTGGGDAA, the antigen binding call is given as “no binding”. In the case of FTREASAV it was “no binding”; in that of VTTKSSAV, “no binding”; in that of FRRGSSAV, “binds”. Take VRRGSSAV: the antigen binding call is “binds”. With VRRGSDGV the entry was “no binding”; with VRTEDDWY, “no binding”; with SEEEGDVA, “no binding”. With YTTGGDVA the entry was “no binding”; with VTAGDDGS, “no binding”. As for DTTGSDVF, the antigen binding call is reported as “no binding”. In the case of YRTRSAAV it was “binds”; in that of YRTRSSAV, “binds”. With YRRRGASF the entry was “binds”; with YRRRGSSF, “binds”; with STGGNDAD, “no binding”. With YKAGGFGA the entry was “no binding”.

In the case of YKGKGSLA, the antigen binding call is on record as “binds”. Take YKGKGFGA: the antigen binding call is recorded as “no binding”.

As for YKGEGDLA, the antigen binding call is listed as “no binding”. In the case of YKAGGALA it was “binds”; in that of YKGKGALA, “binds”.

(Values after the emibetuzumab library of Makowski et al. (2022).)
